High-throughput results from PubChem BioAssay.
12-LOX inh = blocks human arachidonate 12S-lipoxygenase. purified 12hLO, xylenol orange hydroperoxide absorbance. Potency, µM (doses to about 108 µM), for inactives: at the highest dose activity change, negative = inhibition, actives largely listed as inhibitors. 1.1% of 580,000 active; also: potency is read from the fitted curve at half-maximal effect
Target sequence (P18054 whole entry, looked up): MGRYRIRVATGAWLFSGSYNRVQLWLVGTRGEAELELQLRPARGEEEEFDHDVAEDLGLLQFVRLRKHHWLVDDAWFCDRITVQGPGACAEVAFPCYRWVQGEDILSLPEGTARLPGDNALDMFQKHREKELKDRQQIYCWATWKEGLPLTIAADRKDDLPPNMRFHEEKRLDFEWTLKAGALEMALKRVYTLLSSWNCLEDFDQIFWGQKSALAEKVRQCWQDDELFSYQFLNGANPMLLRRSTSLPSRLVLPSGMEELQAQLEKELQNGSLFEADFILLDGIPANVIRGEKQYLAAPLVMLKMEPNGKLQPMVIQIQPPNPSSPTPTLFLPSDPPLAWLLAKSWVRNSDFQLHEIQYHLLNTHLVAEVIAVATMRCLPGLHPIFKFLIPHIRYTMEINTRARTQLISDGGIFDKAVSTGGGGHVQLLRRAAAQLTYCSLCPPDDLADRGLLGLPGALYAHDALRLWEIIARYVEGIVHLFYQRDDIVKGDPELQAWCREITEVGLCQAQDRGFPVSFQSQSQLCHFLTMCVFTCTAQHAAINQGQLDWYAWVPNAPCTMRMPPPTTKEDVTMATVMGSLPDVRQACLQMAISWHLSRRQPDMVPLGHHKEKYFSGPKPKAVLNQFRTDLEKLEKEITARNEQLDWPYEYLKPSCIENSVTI
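Purified human 12hLO at 150 nM in 25 mM Hepes, 0.01% Triton X-100, pH 7.0, preincubated 15 min at room temperature with compound. Reaction started with 40 uM arachidonic acid, 30 min at room temperature. Hydroperoxide measured by Fe-xylenol orange, 573/405 nm absorbance ratio.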
HT1080 IDH1KD tx = toxicity to HT-1080 IDH1 knockdown cells (counter line); HT-1080 IDH1 knockdown viability, ATP luminescence, 48 h; Potency, µM (doses to about 46.1 µM), for inactives: top-dose activity, negative = toxicity, actives largely listed as cytotoxic; 2% of 360,000 active;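 also: potency is read from the fitted curve at half-maximal effect; 0% = DMSO wells and -100% = cell-free medium wells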
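Assay cells: HT-1080 with IDH1 knockdown, 750 per well, RPMI/5% FBS. Exposure: 48 h at 37 °C following 2 h pre-incubation. Read: CellTiter-Glo luminescence; fitted concentration-response, curve class assigned.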
DT40 TDP1 no CPT = qHTS for Inhibitors of human tyrosyl-DNA phosphodiesterase 1 (TDP1): qHTS in cells in absence of CPT; DT40 Tdp1-/- hTDP1 cells, no CPT, ATP luminescence, 48 h; Potency, µM (series often up to 46.2 µM), without a hit: top-dose activity change, negative = growth inhibition, usual class: inhibitors; 15% of 420,000 active; AID 686978, 2013; also: potency is read from the fitted curve at half-maximal effect; nearly all actives have a fitted effect of over 55% in size
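Compound effects on proliferation are scored in DT40 Tdp1-/-;hTDP1 cells in the absence of CPT. ATP levels (CellTiter-Glo luminescence) are recorded after a ≥48 hr, 37 °C incubation.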
HT1080-NT tox = kills 2HG-producing HT-1080-NT fibrosarcoma cells; HT-1080-NT fibrosarcoma viability, CellTiter-Glo ATP luminescence, 48 h; Potency, µM (top dose mostly 46.1 µM), without a hit: at the highest dose activity, negative = less viability, hits mostly cytotoxic; 1.6% of 360,000 active;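 also: NT is the 2HG producing partner of a matched IDH1 knockdown line; potency is read from the fitted curve at half-maximal effect; 0% = DMSO-treated cells and -100% = media-only wells without cells; nearly all actives have a fitted effect of over 55% in size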
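Read-out is CellTiter-Glo luminescence after 10 minutes at room temperature, following 48 hours' compound treatment of HT-1080-NT cells (750 cells/well, RPMI, 5% FBS, 37 degrees C).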
TDP1 cell CPT = DT40-hTDP1 cell growth loss with CPT | chicken DT40 Tdp1-/-;hTDP1 cells + 20 nM CPT, ATP luminescence, 48 h | Potency, µM (highest dose often 46.2 µM), for the others: at the highest dose activity change, negative = growth inhibition, most hits filed as inhibitors | 12% of 420,000 active | AID 686979; also: potency is read from the fitted curve at half-maximal effect; nearly all actives have a fitted effect of over 55% in size
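Chicken DT40 Tdp1-/- cells complemented with human TDP1, 400 cells/well, exposed to compounds plus 20 nM camptothecin for at least 48 h at 37 C; viability read as ATP content by CellTiter-Glo luminescence.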
IL1B secr inh = inflammasome signaling inhibition, IL-1 beta readout | THP-1 LPS/ATP IL-1B secretion, AlphaLISA, 16 h; active compounds read low | activity change, % at 57.5 µM | 4.7% of 360,000 active; in the data active = activity change below about -50%; inconclusive = mostly about -30% to -49%
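Secreted IL-1B measured by AlphaLISA bead assay after 16 h compound exposure of THP-1 cells; compounds (final up to 57.5 uM) added 1 h before LPS (250 ng/mL) and ATP (1.25 mM) stimulation; lower signal means less secretion.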
The depositor's hits bear a star; i = inactive; ? = inconclusive; . = not tested or not shown; [ ] = dose if it differs, or a comment. The sample as a whole holds a higher share of hits than the screen did. Unless noted, calls follow the shape of the dose curve; as a rule, active = well fitted curve in the direction sought with a large enough effect; inconclusive = small, poorly fitted or top-dose-only effect, or another doubt; inactive = no such curve, though single readings can be large; an effect the other way counts as inactive or inconclusive. Unless noted, % is scaled to controls: 0 for no effect and ±100 for the full control effect.

SMILES	12-LOX inh	HT1080 IDH1KD tx	DT40 TDP1 no CPT	HT1080-NT tox	TDP1 cell CPT	IL1B secr inh
Cc1cccc(OCC(=O)Nc2nc3ccc([N+](=O)[O-])cc3s2)c1C	7%	7%	?	13%	26µM*	-9
Cc1c(C(=O)Nc2c(C)n(C)n(-c3ccccc3)c2=O)oc2ccc(Cl)cc12	0%	?	?	-19%	?	0
CN(C)c1ccc(C(C(=O)NCC2CCCO2)N(C(=O)c2snc(C(N)=O)c2N)c2ccccc2)cc1 (stereo not given)	6%	11%	?	11%	?	-3
CCN(CC)S(=O)(=O)c1cccc(C(=O)Nc2ccc(C#N)cc2)c1	-4%	-19%	8.2µM*	-2%	?	-16
CCc1ccccc1NC(=O)C(=O)NCCCN1CCOCC1	-6%	.	1%	.	2%	.
CCCC1(CCC)NC(=O)N(CC(=O)c2cc(C)n(-c3ccc4c(c3)OCO4)c2C)C1=O	2%	-10%	21µM*	-8%	?	-12
Cc1nnc2c3ccccc3nc(N3CCN(c4cccc(Cl)c4)CC3)n12	-28%	.	12µM*	.	13µM*	.
O=C(CC(c1ccc(Cl)cc1)c1c[nH]c2ccc([N+](=O)[O-])cc12)N1CCOCC1 (stereo not given)	8.9µM*	.	.	.	.	.
COc1cccc(CN(CC(=O)NC2CCCC2)C(=O)CCC(=O)Nc2cc(C)on2)c1	21%	19%	-12%	10%	-2%	-1
C=C1SC(Nc2c(C)cc(C)cc2C)=NC12CCCCC2	?	0%	18µM*	-1%	?	-69*
Cc1ccccc1C1=NOC2CN(C(=O)/C=C/c3ccccc3)CC12 (stereo not given)	-6%	.	.	.	.	.
COc1ccc(S(=O)(=O)N2c3cc(C)ccc3OCC2C(C)(C)C)cc1 (stereo not given)	0%	5.8µM*	?	5.8µM*	16µM*	24
CC1CCCN(c2nc3c(c(=O)n(C)c(=O)n3C)n2CC(=O)c2ccc(Br)cc2)C1 (stereo not given)	-56%	.	.	.	.	.
CCOC(=O)c1c(NC(=O)c2ccc(N3C(=O)[C@@H]4[C@H](C3=O)[C@H]3C=C[C@@H]4C3)cc2)sc2c1CC(C)CC2 (stereo not given in full)	-13%	15%	1.2µM*	10%	-45%	-81*
Cc1ccc(OCC(=O)N2CCCC(CN3CCCC3)CC2)cc1 (stereo not given)	48%	.	.	.	.	.
COc1ccccc1C(=O)Nc1ccnn1C1CCN(C/C=C/c2ccccc2)CC1	-3%	3%	?	-3%	23µM*	-19
COc1ccc(S(=O)(=O)N2CCOC2CNC(=O)C(=O)NCCc2ccc(OC)c(OC)c2)cc1 (stereo not given)	12%	-10%	?	-2%	16µM*	0
O=C(NC1CC1)c1ccc(NC(=O)c2cc(-c3ccco3)nc3ccccc23)cc1	10µM*	.	.	.	.	.
Cc1cccn2c(=O)c(/C=C(\C#N)C(=O)NCc3ccco3)c(N3CCCC(C)C3)nc12 (stereo not given)	-10%	14%	?	22%	?	-53*
O=C(Nc1nccs1)C1c2ccccc2C(=O)N(C2CCCC2)C12CCCC2 (stereo not given)	30%	.	.	.	.	.
Cc1sc(NC(=O)c2cc(-c3ccccc3)nc3ccccc23)c(C(N)=O)c1C	-9%	-15%	18µM*	-4%	15µM*	-25
CCCCNc1cc(NC2CCCCC2)c2c3c(onc13)-c1ccccc1C2=O	2%	.	?	.	?	.
CN(C)CCCN(C(=O)c1ccco1)c1nc2c(F)cccc2s1	-12%	?	?	-30%	?	-15
Cc1ccccc1-c1cc(-n2ccnc2)ncn1	?	.	-20%	.	0%	.
CCNc1nc(NCC)nc(Oc2ccc(C(=O)OCC)cc2)n1	4%	.	.	.	.	.
SMILES	12-LOX inh	HT1080 IDH1KD tx	DT40 TDP1 no CPT	HT1080-NT tox	TDP1 cell CPT	IL1B secr inh
CCN1C(=O)C(Cc2nc3ccccc3c(=O)n2CC)c2cc(Br)ccc21 (stereo not given)	-1%	.	.	.	.	.
C=Cn1cnc2ccccc21	7%	.	.	.	.	.
COc1ccc2c(c1)CCC/C2=N\OC(=O)c1cc(SC)ccc1Cl	-9%	.	.	.	.	.
N#Cc1c(Cl)cccc1Oc1ccc(S(=O)(=O)Nc2ccccc2)cc1	?	-4%	?	-24%	1%	.
O=c1[nH][nH]c(C(F)(F)F)c1/C=N/N1CCOCC1	-13%	-6%	4%	-4%	-5%	-15
CCCCc1c(-c2cccc(F)c2)ncn1CCc1ccccc1OC	?	?	21µM*	?	21µM*	-74*
COc1ccc(OC)c(CN2CCC(C(=O)N(C)CCc3ccc(OC)c(OC)c3)CC2)c1	?	-5%	13%	7%	-3%	2
CCN(CC)C(=O)COC(=O)c1cc(-c2ccco2)nc2ccccc12	?	-7%	?	-9%	?	14
CC(C)C[C@H]1CNC(=S)N1C[C@H]1CCCN1C[C@H](Cc1ccc(O)cc1)N1C[C@H](Cc2ccccc2)N(CC2CCCCC2)C1=S	0%	-4%	18µM*	-19%	?	-16
CC(C)n1c(N2CCN(C(=O)c3cccs3)CC2)nc2ccccc21	-16%	-3%	23µM*	-3%	?	-9
CCOc1ncccc1C(=O)N1CCN(c2cccc(C)c2C)CC1	4%	0.18µM*	0.58µM*	0.18µM*	0.52µM*	9
CCOC(=O)c1ccc(NC(=O)COc2ccccc2CNCCc2ccccc2)cc1	?	?	?	?	?	-88*
COc1ccc(-c2cc(C)no2)cc1S(=O)(=O)NCc1cccs1	?	.	15µM*	.	15µM*	.
